# Source: PubChem BioAssay
# Pf growth 48h: inhibits P. falciparum growth in the first generation, 48 h; P. falciparum luciferase growth in erythrocytes, 48 h; Potency, µM (series often up to 28.7 µM), without a hit: at the highest dose activity change, negative = inhibition, actives largely listed as inhibitors; 310,000 tested, 5.9% active; AID 504832; also: potency is read from the fitted curve at half-maximal effect; % is scaled to controls: 0 for no effect and ±100 for the full control effect
#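 Growth was read as firefly luciferase luminescence after a 48 h, 37 C, 5% CO2 exposure of compounds to reporter-bearing P. falciparum cultures (0.1% parasitemia, 2% hematocrit final) in Albumax-supplemented RPMI 1640.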
# Sm TGR inh: inhibitors of Schistosoma mansoni thioredoxin glutathione reductase; purified TGR, DTNB reduction, TNB absorbance 405 nm; Potency, µM (top dose mostly 114 µM), inactives show at the highest dose activity change, negative = inhibition, actives largely listed as inhibitors; Q962Y6; 360,000 tested, 3% active; also: potency is read from the fitted curve at half-maximal effect; % is scaled to controls: 0 for no effect and ±100 for the full control effect; nearly all actives have a fitted effect of over 60% in size
#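 First, TGR (20 nM dispensed) and NADPH were mixed with compound. Second, a 15 min room-temperature incubation followed. Third, further NADPH and then DTNB were added to start the reaction. Finally, TNB absorbance was monitored kinetically.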
# SARS PLpro yeast: inhibitors of SARS-CoV papain-like protease in yeast | S. cerevisiae expressing SARS-CoV PLpro, growth rescue | Potency, µM (highest dose often 32.9 µM), for the others: at the highest dose activity, positive = growth rescue, most hits filed as activators | 330,000 tested, 0.19% active; calls by dose curve; also: potency is read from the fitted curve at half-maximal effect; 0% is about no effect; nearly all actives have a fitted effect of over 55% in size
# HCV inh: blocks hepatitis C virus; Huh7.5.1 HCVcc-Cre infection, luciferase reporter, 44 h; Potency, µM (titrated, usually from 41.8 µM), for inactives: at the highest dose activity change, negative = inhibition, most hits filed as inhibitors; 340,000 tested, 3.4% active; also: potency is read from the fitted curve at half-maximal effect; % is scaled to controls: 0 for no effect and ±100 for the full control effect
#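 After 44 h co-culture of compound, cells and HCVcc-Cre (~0.5 moi), substrate is added for 15 min at room temperature and luciferase measured over 15 sec. Cells were seeded at 1,000/well and pre-cultured 4 h.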
# Pf growth 96h: inhibits malaria parasite growth, 96 h. P. falciparum luciferase reporter growth, 96 h. Potency, µM (series often up to 28.7 µM), inactives show at the highest dose activity change, negative = inhibition, usual class: inhibitors. 320,000 tested, 6.9% active. AID 504834; also: potency is read from the fitted curve at half-maximal effect; % is scaled to controls: 0 for no effect and ±100 for the full control effect
#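 Delayed-death screen, second-generation endpoint: infected erythrocytes, 2% hematocrit, 0.05% parasitemia final; 96 hours at 37 C, 5% CO2; luciferase detection reagent; luminescence decrease equals reduced growth.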
# HCMV antiviral: inhibitors of human cytomegalovirus; AID 1259415; activity change, negative = inhibition, % at 57.5 µM; HFF cells, HCMV-luciferase reporter, 72 h; stronger effect = lower value; 410,000 tested, 4.5% active; in the data active = activity change below about -60%; inconclusive = no clear call, values can overlap the other calls; inactive = above about -39%; also: % is scaled to controls: 0 for no effect and ±100 for the full control effect
#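 Screen run at 2 compound doses on HFFs infected with reporter HCMV, MOI 1 PFU/cell. Luciferase activity from cell lysates at 72 h post infection gave inhibition relative to buffer-only and Salinomycin wells.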
# * = called active by the depositor; ? = inconclusive; · = not tested or not shown; [ ] = dose if it differs, or a comment. Only some compounds are listed: those with a hit (about 15% of all), similar ones and a draw of the others. Unless noted, calls follow the shape of the dose curve; as a rule, active = well fitted curve in the direction sought with a large enough effect; inconclusive = small, poorly fitted or top-dose-only effect, or another doubt; inactive = no such curve, though single readings can be large; an effect the other way counts as inactive or inconclusive.
SMILES,Pf growth 48h,Sm TGR inh,SARS PLpro yeast,HCV inh,Pf growth 96h,HCMV antiviral
Nc1nc(-c2ccc3c(c2)OCCO3)cs1,100%,-33%,-9%,?,·,78
CCOC(=O)C1CCN(C(=O)CCN2C(=O)C3C4C=CC(C4)C3C2=O)CC1 (stereo unspecified),28%,-9%,-2%,13%,5.2µM*,36
CCCOc1ccc(N2C(=O)CC(SCCc3nc4ccccc4[nH]3)C2=O)cc1 (stereo unspecified),-1%,-13%[57.1 µM],-5%,6%,-4%,-10
COc1cc(/C=C2\C[C@H]3[C@@H]4CC=C5C[C@@H](N6CCCC6)CC[C@]5(C)[C@H]4CC[C@]3(C)[C@H]2O)cc(OC)c1OC,·,·,·,7.1µM*,·,8
Cc1ccc(Cl)cc1N1CCN(C(=O)c2cc(S(=O)(=O)N3CCCCC3)cn2C)CC1,·,-3%,·,·,·,2
O=C(CN1CCOCC1)Nc1ccc(Br)cc1C(=O)c1ccccc1,-21%,-1%,10%,2%,?,-16
Cc1cc(C)c2c(CC(=O)NN(C)C)coc2c1,9%,1%,1%,6%,?,-39
COC(=O)C(C)Oc1cc(C)ccc1COc1ccc(-n2nc(C)n(C(F)F)c2=O)cc1 (stereo unspecified),·,·,·,1%,·,-13
COc1cc2c(cc1NC(=O)c1cccc(Br)c1)CCCC2,6%,4%,-28%,7.1µM*,?,-34
c1ccc(-c2nc(NCc3cccs3)c3ccccc3n2)cc1,-8%,2%,-58%,?,2%,?
COC(=O)c1[nH]c2cccc(Cl)c2c1NC(=O)CN1CCN(CCO)CC1,-3%,-1%,1%,4%,17%,24
COC(=O)c1cc2c(-c3ccccc3)cc3ccccn3c-2c1C(=O)OC,·,-16%,3%,1.8µM*,3.7µM*,-4
CCOC(=O)C(C)n1nc(/C=C/c2ccc(OC)cc2)ccc1=O (stereo unspecified),?,-2%,-8%,3%,9.3µM*,5
CN1/C(=C\C=O)C(C)(C)c2ccccc21,2%,21%,-1%,6%,5%,-29
O=c1[nH]c2ccccc2n1C1CCN(C(CCc2ccccc2)c2nnnn2Cc2ccccc2)CC1 (stereo unspecified),·,·,·,·,·,-103*
COc1ccc(Nc2nc(N3CCCCC3)nc3ccccc23)c(OC)c1,·,-2%,3%,?,-89%,-13
Cn1cc(Cl)c(C(=O)N/N=C/c2ccc(OS(=O)(=O)c3ccccc3)cc2)n1,?,-3%,25%,?,9.3µM*,-28
C/C(CCC(=O)OC[C@H]1O[C@H](C#Cc2ccccc2)C=C[C@@H]1Oc1ccc(C)cc1)=N\O[C@@H](C)CN1CCCCc2nc(C)c(C)cc21,15µM*,35µM*,-6%,0%[8.37 µM],4.1µM*,·
CSCCC(c1nnnn1Cc1ccccc1)N1CCC2(CC1)C(=O)NCN2c1ccccc1 (stereo unspecified),·,·,·,·,·,-6
Clc1ccc(CS[C@@H](Cn2ccnc2)c2ccc(Cl)cc2Cl)cc1,5.1µM*,·,·,·,2.3µM*,·
CCC(C)(C)c1ccc(Oc2cccc(C(=O)O)c2)cc1,54%,4%,-9%,13%,83%,88
O=C(N/C=C/c1ccco1)OCc1ccccc1,85%,45µM*,-1%,-4%,45%,-12
S=C(NCc1ccccc1)NC1CCCc2ccccc21 (stereo unspecified),-11%,2%,-5%,-6%,?,-33
CC(C)CCNC(=O)CCCCn1c(=O)[nH]c2ccsc2c1=O,-7%,3%,-1%,12%,14%,-26
Cc1nc(COC(=O)c2cc(O)c3ccccc3c2O)cs1,-19%,18µM*,-7%,4%,?,11
SMILES,Pf growth 48h,Sm TGR inh,SARS PLpro yeast,HCV inh,Pf growth 96h,HCMV antiviral
CC(Sc1nc(-c2ccco2)nc2c1c(=O)n(C)c(=O)n2C)C(=O)O (stereo unspecified),12%,40µM*,0%,8%,3%,0
C[C@@H]1CN([C@@H](C)CO)S(=O)(=O)c2ccc(Br)cc2O[C@H]1CN(C)C(=O)c1ccccc1,·,·,·,·,·,-22
COc1cccc(CCc2ccccc2OCC(CN(C)C)OC(=O)CCC(=O)O)c1 (stereo unspecified),4.8µM*,·,·,·,3.4µM*,·
c1ccc2c(N3CCCCC3)nc(N3CCCC3)nc2c1,13µM*,-21%,?,3.2µM*,4.7µM*,-29
C=CCn1c(O)c(N=Nc2ccccc2C)c2ccccc21,-1%,18µM*,-2%,14%,43%,38
COc1cc(NS(=O)(=O)c2ccc3c(c2)CCCN3C(C)=O)cc(OC)c1OC,·,4%,·,·,·,-38
Cc1ccc(C(C)C)cc2c(C)ccc1-2,-16%,·,·,35µM*,?,6
Oc1ccc2c(c1)OCC1(O)Cc3cc(O)c(O)cc3C21 (stereo unspecified),·,·,·,25µM*,·,-6
O=C(OCC(=O)c1c[nH]c2ccccc12)c1ccc(Br)o1,1%,4%,-3%,12%,·,126
CCOC(=O)c1cc(NC(=O)Nc2cc(C)ccn2)c(C)nc1C,16%,-3%,1%,-16%,34%,-65*
CCOc1ccc(C(=O)Nc2ccc3nc(Nc4cccc(C(F)(F)F)c4)cc(C)c3c2)cc1OCC,·,-1%,·,·,·,-62*
COCCN=c1scc(-c2cccs2)n1/N=C/c1ccc(O)c(O)c1O,9.3µM*,40µM*,-94%,?,4.1µM*,-38
O=C1CC(SCc2nc3ccccc3[nH]2)C(=O)N1c1ccc(Cl)cc1 (stereo unspecified),17%,25µM*,-33%,11%,4%,-19
COCCNC(=O)C1(C)CCCN(C(=O)c2cc(OC)c(OC)c(OC)c2)C1 (stereo unspecified),·,·,·,·,·,51
O=C(CSCc1cccc(F)c1)NCc1ccccc1,302%,-16%,1%,18%,2.1µM*,63
COc1ccc(N2Cc3ccccc3C2)cc1Cl,?,32µM*,1%,?,27%,63
Cc1ccc(S(=O)(=O)N2[C@H](c3ccccc3)CC(=O)[C@@H]3CN(S(=O)(=O)c4ccccc4)[C@H](c4ccccc4)C[C@@H]32)cc1,·,·,·,·,·,-14
COc1ccccc1CCNC(=O)C(=O)NCC(c1cccnc1)N1CCN(c2ccccc2)CC1 (stereo unspecified),·,-6%,·,·,·,-33
COC(=O)c1ccc(CSc2nc3c(c(=O)[nH]2)CCC3)cc1,·,-4%,·,·,·,-6
COC(=O)N/N=C/c1cc(N=Nc2ccccc2)ccc1O,?,12%,-1%,-10%,?,4
CCN(CC)CCCNC(=O)Cc1ccc(NC(=O)N2CCCCc3ccccc32)cc1,·,-1%,·,·,·,9
COc1cc(OC)cc(-c2cc3nc(C)c(CCC(=O)NCCc4cccc(C)c4)c(C)n3n2)c1,·,8%,·,·,·,-36
CSCC[C@H](NC(=O)[C@@H]1Cc2ccccc2CN1)C(=O)NC[C@H]1CC[C@H](C(=O)O)CC1,-9%,3%,-2%,12%,7%,3
COc1ccc(C2CC3(CC(C)(C)NC(=S)N3)Oc3cc(O)cc(C)c32)cc1 (stereo unspecified),?,-3%,12%,?,4.1µM*,46
